Reference: publication PMC7862700, “An all-to-all approach to the identification of sequence-specific readers for epigenetic DNA modifications on cytosine”

What was measured:
Assay in all cases: DAPPL (digital affinity profiling via proximity ligation, sequencing); 10 mM Tris-HCl pH 7.5, 50 mM NaCl, 1 mM DTT, 4% glycerol, room temperature, 30 min; GST-TFs on glutathione beads, 16-mer random dsDNA library, 0.1% formaldehyde crosslink after washing; high values mean tight binding
Conditions in all cases: protein: recombinant; tags: N-terminal GST; dsDNA, one strand shown
FLI1 = molecular target: T1, FLI1 (Homo sapiens, UniProt Q01543 1-452)
T1 sequence: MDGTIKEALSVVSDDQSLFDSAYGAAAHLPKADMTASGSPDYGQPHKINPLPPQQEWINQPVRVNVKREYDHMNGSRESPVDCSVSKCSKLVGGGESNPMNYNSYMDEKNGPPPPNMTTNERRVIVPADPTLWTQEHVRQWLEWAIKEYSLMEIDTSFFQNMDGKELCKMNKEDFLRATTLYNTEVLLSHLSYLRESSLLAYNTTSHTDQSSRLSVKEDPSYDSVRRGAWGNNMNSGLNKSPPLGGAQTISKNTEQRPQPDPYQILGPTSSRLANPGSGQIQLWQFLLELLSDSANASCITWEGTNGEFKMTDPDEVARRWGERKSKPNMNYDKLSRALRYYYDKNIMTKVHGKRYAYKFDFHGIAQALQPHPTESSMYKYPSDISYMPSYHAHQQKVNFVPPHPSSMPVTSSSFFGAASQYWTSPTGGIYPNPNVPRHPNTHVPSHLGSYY
Outline: (§1)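 Pools were built from human transcription factors expressed in yeast as GST fusions, captured on glutathione beads and DNA-barcoded, along with a tag-only sample. Incubation with 200 nmole of a 16-mer random double-stranded DNA library lasted 30 min at room temperature in Tris/NaCl/DTT/glycerol buffer, and was followed by washing, 0.1% formaldehyde crosslinking, proximity ligation, PCR amplification and Illumina NextSeq500 sequencing. Binding signal is the quotient of each hexamer's read frequency for a factor and its frequency for the tag-only sample.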

GABPA = molecular target: T2, GABPA (Homo sapiens, UniProt Q06546 1-454)
T2 sequence: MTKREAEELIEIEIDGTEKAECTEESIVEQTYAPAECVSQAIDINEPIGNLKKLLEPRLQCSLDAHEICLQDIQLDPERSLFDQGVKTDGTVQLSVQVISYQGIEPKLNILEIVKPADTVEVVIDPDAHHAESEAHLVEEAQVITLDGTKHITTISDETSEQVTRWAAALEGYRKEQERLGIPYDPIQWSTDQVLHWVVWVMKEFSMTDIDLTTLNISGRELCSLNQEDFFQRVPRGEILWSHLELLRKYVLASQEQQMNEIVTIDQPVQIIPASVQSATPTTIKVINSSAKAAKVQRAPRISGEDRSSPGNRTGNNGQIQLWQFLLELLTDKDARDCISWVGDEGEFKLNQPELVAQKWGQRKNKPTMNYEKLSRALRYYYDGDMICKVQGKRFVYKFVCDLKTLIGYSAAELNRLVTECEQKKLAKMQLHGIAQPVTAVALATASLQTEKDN
Outline: as §1

ERG = molecular target: T3, ERG (Homo sapiens, UniProt P11308 1-479)
T3 sequence: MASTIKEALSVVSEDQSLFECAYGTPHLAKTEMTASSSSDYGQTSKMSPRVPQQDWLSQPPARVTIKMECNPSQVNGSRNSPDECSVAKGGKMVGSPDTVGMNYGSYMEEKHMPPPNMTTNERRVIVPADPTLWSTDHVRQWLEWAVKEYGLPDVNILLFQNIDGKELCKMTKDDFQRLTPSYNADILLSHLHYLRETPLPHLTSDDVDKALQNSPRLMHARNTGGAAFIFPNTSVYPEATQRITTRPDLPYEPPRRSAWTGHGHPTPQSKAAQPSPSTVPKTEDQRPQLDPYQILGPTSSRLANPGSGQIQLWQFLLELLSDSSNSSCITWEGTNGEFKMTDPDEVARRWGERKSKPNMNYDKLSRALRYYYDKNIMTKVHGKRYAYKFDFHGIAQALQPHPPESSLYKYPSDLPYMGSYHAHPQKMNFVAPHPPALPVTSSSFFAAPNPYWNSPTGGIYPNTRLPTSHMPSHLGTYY
Outline: as §1

ELF1 = ELF1 (Homo sapiens, UniProt P32519 1-619)
Chain of ELF1 (P32519 whole entry): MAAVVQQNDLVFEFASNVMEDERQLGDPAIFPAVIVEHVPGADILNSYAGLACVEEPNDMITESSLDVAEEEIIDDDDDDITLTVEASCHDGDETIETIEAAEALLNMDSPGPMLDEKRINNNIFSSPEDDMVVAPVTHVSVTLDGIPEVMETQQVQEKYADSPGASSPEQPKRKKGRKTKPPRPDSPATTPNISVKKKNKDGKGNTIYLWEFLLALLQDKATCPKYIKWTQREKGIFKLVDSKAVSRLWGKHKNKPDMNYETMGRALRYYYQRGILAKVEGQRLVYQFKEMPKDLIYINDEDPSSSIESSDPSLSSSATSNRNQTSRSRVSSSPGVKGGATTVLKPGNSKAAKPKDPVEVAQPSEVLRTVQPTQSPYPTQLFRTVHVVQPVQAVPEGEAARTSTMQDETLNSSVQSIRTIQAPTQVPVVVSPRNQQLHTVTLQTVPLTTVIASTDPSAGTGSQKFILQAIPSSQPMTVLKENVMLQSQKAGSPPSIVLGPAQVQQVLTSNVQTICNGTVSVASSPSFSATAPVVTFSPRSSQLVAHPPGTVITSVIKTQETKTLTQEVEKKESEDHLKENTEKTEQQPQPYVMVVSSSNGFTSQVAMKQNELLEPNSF
Outline: as §1

EHF = molecular target: T4, EHF (Homo sapiens, UniProt Q9NZC4 1-300)
T4 sequence: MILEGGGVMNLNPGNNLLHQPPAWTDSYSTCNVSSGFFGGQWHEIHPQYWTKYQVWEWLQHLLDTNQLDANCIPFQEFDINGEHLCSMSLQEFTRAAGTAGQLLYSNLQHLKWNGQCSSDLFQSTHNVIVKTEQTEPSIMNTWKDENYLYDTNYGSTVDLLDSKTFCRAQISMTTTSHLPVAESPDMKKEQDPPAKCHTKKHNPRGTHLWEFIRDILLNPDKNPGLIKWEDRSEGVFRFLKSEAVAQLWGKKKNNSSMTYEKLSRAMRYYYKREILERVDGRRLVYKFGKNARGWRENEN
Outline: as §1

SPI1 = SPI1 (Homo sapiens, UniProt P17947 1-270)
Outline: as §1

SPIB = SPIB (Homo sapiens, UniProt Q01892 1-262)
Chain of SPIB (Q01892 whole entry): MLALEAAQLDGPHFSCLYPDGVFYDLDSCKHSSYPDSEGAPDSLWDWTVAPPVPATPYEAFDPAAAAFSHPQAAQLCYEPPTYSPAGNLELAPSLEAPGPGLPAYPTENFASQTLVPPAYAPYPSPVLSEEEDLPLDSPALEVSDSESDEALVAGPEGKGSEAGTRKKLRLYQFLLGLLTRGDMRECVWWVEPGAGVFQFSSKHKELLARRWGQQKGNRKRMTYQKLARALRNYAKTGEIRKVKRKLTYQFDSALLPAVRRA
Outline: as §1

FEV = molecular target: T5, FEV (Homo sapiens, UniProt Q99581 1-238)
T5 sequence: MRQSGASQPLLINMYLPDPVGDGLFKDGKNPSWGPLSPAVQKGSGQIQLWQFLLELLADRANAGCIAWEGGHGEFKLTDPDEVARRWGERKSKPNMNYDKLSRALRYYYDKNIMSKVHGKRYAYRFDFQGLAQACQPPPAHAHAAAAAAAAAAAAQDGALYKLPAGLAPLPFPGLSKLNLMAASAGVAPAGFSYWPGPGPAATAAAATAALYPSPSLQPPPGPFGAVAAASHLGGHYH
Outline: as §1

ETV5 = ETV5 (Homo sapiens, UniProt P41161 1-510)
Chain of ETV5 (P41161 whole entry): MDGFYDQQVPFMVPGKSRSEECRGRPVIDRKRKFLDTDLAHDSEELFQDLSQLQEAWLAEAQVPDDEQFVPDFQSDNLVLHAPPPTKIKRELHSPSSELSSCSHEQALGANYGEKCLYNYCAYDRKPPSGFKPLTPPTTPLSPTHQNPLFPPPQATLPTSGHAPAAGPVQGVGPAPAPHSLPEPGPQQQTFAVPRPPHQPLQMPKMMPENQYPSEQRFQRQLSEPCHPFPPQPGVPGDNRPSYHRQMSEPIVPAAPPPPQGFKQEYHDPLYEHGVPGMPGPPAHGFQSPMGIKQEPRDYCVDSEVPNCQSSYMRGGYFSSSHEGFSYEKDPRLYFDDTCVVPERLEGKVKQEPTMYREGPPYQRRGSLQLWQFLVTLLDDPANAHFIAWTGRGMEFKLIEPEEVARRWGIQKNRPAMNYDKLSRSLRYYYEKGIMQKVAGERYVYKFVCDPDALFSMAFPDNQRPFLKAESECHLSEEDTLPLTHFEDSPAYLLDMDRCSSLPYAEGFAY
Outline: as §1

ELF4 = ELF4 (Homo sapiens, UniProt Q99607 1-663)
Chain of ELF4 (Q99607 whole entry): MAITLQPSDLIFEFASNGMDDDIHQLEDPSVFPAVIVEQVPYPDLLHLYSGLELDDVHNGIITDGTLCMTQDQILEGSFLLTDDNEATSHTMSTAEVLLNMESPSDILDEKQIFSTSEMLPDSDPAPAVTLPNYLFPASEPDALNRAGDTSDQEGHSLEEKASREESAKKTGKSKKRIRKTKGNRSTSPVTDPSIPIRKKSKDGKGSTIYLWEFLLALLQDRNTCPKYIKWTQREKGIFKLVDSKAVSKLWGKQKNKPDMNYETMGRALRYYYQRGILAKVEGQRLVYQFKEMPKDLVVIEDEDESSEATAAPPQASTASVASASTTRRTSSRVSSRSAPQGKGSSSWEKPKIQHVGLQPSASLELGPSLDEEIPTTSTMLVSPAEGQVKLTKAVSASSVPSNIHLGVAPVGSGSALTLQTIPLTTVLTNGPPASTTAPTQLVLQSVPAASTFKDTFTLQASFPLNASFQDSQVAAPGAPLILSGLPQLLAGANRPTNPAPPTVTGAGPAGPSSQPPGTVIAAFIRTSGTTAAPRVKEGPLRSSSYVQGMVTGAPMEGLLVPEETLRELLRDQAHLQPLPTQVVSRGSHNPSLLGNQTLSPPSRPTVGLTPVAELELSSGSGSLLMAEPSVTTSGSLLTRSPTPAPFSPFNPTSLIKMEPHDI
Outline: as §1

ETV2 = molecular target: T6, ETV2 (Homo sapiens, UniProt O00321 1-342)
T6 sequence: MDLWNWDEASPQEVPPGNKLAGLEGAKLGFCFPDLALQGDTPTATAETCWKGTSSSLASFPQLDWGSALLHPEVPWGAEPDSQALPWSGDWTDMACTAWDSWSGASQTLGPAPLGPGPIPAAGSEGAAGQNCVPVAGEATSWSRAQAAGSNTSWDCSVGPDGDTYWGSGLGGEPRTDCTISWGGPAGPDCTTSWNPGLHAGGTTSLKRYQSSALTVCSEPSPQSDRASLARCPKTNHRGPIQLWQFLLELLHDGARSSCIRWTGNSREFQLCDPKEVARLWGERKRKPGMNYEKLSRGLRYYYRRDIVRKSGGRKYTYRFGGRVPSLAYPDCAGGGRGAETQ
Outline: as §1

ELF3 = molecular target: T7, ELF3 (Homo sapiens, UniProt P78545 1-371)
T7 sequence: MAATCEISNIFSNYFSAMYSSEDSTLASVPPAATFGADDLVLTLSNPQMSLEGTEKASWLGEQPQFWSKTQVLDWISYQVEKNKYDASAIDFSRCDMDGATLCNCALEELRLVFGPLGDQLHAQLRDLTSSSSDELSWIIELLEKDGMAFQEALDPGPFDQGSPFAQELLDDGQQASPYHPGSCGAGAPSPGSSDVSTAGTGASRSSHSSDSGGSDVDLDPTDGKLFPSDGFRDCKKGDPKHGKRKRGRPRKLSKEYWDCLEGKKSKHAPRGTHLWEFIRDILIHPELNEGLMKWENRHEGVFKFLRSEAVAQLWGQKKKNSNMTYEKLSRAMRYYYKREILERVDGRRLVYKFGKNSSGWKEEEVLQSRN
Outline: as §1

ETV1 = ETV1 (Homo sapiens, UniProt P50549 1-477)
Chain of ETV1 (P50549 whole entry): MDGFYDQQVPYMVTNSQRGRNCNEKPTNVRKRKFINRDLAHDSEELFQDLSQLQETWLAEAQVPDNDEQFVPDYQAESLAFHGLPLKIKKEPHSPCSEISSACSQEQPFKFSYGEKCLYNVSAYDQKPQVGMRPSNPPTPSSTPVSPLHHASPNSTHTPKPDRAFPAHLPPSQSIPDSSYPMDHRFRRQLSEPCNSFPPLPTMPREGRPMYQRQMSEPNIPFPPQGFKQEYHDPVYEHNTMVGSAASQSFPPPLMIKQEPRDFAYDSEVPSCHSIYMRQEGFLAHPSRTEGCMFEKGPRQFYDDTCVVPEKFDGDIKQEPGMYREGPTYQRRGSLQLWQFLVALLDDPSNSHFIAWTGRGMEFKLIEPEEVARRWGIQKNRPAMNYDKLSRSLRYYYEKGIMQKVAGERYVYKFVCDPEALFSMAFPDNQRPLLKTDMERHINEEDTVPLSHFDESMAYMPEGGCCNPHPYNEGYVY
Outline: as §1

ERF = molecular target: T8, ERF (Homo sapiens, UniProt P50548 1-548)
T8 sequence: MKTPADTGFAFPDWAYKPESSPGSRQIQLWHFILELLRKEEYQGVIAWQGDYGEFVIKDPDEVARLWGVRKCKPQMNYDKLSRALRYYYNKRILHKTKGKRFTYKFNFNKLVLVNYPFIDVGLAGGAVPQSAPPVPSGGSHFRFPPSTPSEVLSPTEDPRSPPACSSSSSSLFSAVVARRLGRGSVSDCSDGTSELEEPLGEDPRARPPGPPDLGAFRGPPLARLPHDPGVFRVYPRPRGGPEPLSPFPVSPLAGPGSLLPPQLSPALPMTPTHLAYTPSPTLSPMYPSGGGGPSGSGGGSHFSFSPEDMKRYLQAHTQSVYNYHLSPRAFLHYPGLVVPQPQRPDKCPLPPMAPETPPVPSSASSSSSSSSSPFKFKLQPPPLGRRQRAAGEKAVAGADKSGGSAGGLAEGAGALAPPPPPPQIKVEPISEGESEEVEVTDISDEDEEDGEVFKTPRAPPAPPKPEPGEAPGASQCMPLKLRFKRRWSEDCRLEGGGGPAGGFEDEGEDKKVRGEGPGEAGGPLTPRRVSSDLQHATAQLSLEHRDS
Outline: as §1

ETV3L = molecular target: T9, ETV3L (Homo sapiens, UniProt Q6ZN32 1-361)
T9 sequence: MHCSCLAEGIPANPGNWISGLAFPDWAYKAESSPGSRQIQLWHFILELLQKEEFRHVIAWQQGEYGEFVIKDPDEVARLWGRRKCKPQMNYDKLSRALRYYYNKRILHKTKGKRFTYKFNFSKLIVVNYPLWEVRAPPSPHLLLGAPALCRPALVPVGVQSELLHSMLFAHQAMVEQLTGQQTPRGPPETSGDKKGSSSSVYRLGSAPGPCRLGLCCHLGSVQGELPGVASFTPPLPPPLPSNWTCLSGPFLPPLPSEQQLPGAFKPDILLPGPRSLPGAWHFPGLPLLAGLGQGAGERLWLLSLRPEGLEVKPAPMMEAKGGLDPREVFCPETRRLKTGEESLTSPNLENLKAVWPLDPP
Outline: as §1

ETS2 = molecular target: T10, ETS2 (Homo sapiens, UniProt P15036 1-469)
T10 sequence: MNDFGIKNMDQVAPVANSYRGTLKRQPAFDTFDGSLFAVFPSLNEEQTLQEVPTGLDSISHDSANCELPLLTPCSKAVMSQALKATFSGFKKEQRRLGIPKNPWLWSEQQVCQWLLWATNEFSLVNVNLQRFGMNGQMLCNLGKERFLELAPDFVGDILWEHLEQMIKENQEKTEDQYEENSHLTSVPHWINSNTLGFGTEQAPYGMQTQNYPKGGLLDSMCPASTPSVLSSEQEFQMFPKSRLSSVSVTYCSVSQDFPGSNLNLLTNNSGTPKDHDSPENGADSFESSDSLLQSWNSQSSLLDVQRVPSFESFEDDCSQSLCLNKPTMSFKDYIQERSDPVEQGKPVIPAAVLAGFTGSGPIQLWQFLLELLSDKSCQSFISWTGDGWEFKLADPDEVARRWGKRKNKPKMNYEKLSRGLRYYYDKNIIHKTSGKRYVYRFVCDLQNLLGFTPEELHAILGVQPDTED
Outline: as §1

ETV7 = molecular target: T11, ETV7 (Homo sapiens, UniProt Q9Y603 1-341)
T11 sequence: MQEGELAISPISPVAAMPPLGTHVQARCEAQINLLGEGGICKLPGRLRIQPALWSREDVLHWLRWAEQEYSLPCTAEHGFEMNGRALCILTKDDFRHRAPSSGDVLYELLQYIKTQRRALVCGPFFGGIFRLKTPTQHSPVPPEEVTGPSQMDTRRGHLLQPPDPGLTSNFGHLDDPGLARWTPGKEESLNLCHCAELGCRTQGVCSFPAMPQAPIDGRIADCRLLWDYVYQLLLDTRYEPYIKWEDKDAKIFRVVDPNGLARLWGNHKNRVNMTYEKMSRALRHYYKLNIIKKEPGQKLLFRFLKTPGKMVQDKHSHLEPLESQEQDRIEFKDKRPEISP
Outline: as §1

ETV3 = molecular target: T12, ETV3 (Homo sapiens, UniProt P41162-2 1-143)
T12 sequence: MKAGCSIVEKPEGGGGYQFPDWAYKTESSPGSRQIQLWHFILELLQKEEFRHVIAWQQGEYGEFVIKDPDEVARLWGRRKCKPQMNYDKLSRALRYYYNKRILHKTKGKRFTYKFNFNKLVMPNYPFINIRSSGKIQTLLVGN
Outline: as §1

ETV6 = ETV6 (Homo sapiens, UniProt P41212 1-452)
Chain of ETV6 (P41212 whole entry): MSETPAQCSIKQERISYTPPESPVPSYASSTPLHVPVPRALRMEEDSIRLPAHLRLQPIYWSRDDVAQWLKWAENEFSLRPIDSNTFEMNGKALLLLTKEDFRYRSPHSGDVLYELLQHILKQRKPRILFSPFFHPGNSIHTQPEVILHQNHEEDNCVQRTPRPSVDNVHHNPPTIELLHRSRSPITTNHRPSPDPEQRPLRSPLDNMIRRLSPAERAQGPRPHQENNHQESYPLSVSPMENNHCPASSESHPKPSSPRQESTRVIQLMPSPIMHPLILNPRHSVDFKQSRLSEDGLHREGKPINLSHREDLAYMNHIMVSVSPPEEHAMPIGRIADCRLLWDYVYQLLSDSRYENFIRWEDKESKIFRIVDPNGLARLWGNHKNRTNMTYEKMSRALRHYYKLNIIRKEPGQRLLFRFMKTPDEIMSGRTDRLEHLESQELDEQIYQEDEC
Outline: as §1

Sequence: ATACCG
- binding signal (FLI1): 1.16 fold enrichment (6-mer frequency, TF over GST control)
- binding signal (GABPA): 1.02 fold enrichment (6-mer frequency, TF over GST control)
- binding signal (ERG): 1.16 fold enrichment (6-mer frequency, TF over GST control)
- binding signal (ELF1): 1.11 fold enrichment (6-mer frequency, TF over GST control)
- binding signal (EHF): 1.12 fold enrichment (6-mer frequency, TF over GST control)
- binding signal (SPI1): 1.06 fold enrichment (6-mer frequency, TF over GST control)
- binding signal (SPIB): 1.12 fold enrichment (6-mer frequency, TF over GST control)
- binding signal (FEV): 1.25 fold enrichment (6-mer frequency, TF over GST control)
- binding signal (ETV5): 1.1 fold enrichment (6-mer frequency, TF over GST control)
- binding signal (ELF4): 1.12 fold enrichment (6-mer frequency, TF over GST control)
- binding signal (ETV2): 1.07 fold enrichment (6-mer frequency, TF over GST control)
- binding signal (ELF3): 1.2 fold enrichment (6-mer frequency, TF over GST control)
- binding signal (ETV1): 1.14 fold enrichment (6-mer frequency, TF over GST control)
- binding signal (ERF): 1.08 fold enrichment (6-mer frequency, TF over GST control)
- binding signal (ETV3L): 1.1 fold enrichment (6-mer frequency, TF over GST control)
- binding signal (ETS2): 1.11 fold enrichment (6-mer frequency, TF over GST control)
- binding signal (ETV7): 1.04 fold enrichment (6-mer frequency, TF over GST control)
- binding signal (ETV3): 1.2 fold enrichment (6-mer frequency, TF over GST control)
- binding signal (ETV6): 1.09 fold enrichment (6-mer frequency, TF over GST control)
